# Experimental data from PubChem BioAssay (NCI).
# The panel holds about 79,000 compounds, 15% with a hit somewhere; the sample as a whole holds those more often. Values without a mark were called inactive. The source made the active and inactive calls. Rule as the data show it: active = growth inhibition above about 70%; inactive = the rest.
# Assays:
# [1] = NCI Yeast Anticancer Drug Screen. Data for the rad52 strain (AID 147);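 also: 0% = growth of vehicle-treated control cultures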; conditions: S. cerevisiae rad52 mutant growth inhibition, hits give high values
# Procedure, shortened: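 Screen used a yeast mutant impaired in DNA repair. After compound exposure, growth was measured. Values reflect inhibition compared with vehicle-treated cells.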
# [2] = NCI Yeast Anticancer Drug Screen. Data for the wt1 strain (AID 149);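 also: 0% = growth of vehicle-treated wt1 cultures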; conditions: S. cerevisiae wt1 strain (SPY 50644) growth inhibition, hits give high values
# Procedure, shortened: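 Vehicle-normalised growth inhibition; strain wt1; compound exposure.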
# [3] = NCI Yeast Anticancer Drug Screen. Data for the rad50EPP+ strain (AID 151);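 also: 0% = growth of vehicle-treated control cultures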; conditions: S. cerevisiae rad50 mutant strain, hits give high values
# Procedure, shortened: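 Exposing the rad50EPP+ strain to each compound, growth was compared with vehicle-only cultures to give inhibition.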
# [4] = NCI Yeast Anticancer Drug Screen. Data for the mgt1 strain (AID 153); conditions: S. cerevisiae mgt1 mutant growth inhibition, hits give high values
# Procedure, shortened: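 Genetically defined yeast (mgt1) treated with compound; inhibition of growth expressed against vehicle-treated controls.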
# [5] = NCI Yeast Anticancer Drug Screen. Data for the rad50 strain (AID 155);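 also: 0% = growth of vehicle-only cultures of the same strain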; conditions: S. cerevisiae rad50 strain growth inhibition, hits give high values
# Procedure, shortened: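 A DNA repair-deficient yeast mutant serves as the test organism; compound-induced growth inhibition is calculated against vehicle-treated cells.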
# [6] = NCI Yeast Anticancer Drug Screen. Data for the mec2-1 strain (AID 157); conditions: S. cerevisiae mec2-1 strain, hits give high values
# Procedure, shortened: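 Readout is yeast growth inhibition, normalised to vehicle-treated controls, in the mec2-1 strain exposed to compound.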
# [7] = NCI Yeast Anticancer Drug Screen. Data for the rad14 strain (AID 159);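 also: 0% = growth of vehicle-treated control cultures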; conditions: S. cerevisiae rad14 strain growth inhibition, hits give high values
# Procedure, shortened: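 Vehicle-treated cultures served as the baseline for growth inhibition of a DNA repair-mutant yeast strain exposed to each compound.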
# [8] = NCI Yeast Anticancer Drug Screen. Data for the sgs1 mgt1 strain (AID 161);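 also: 0% = growth of cultures given vehicle only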; conditions: S. cerevisiae sgs1 mgt1 strain, hits give high values
# Procedure, shortened: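 Yeast cells carrying a defined DNA-repair defect were exposed to test compounds. Growth inhibition was measured relative to vehicle-treated controls.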
# [9] = NCI Yeast Anticancer Drug Screen. Data for the CLN2oe strain (AID 163);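 also: 0% = growth of vehicle-only control cultures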; conditions: S. cerevisiae CLN2oe strain, hits give high values
# Procedure, shortened: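 Values reflect how much compound exposure reduced yeast growth, referenced to vehicle-exposed cells. Assay organism is a strain with a defined genetic change affecting cell-cycle control.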
# [10] = NCI Yeast Anticancer Drug Screen. Data for the cln2 rad14 strain (AID 165);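 also: 0% = growth equal to vehicle treated cultures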; conditions: S. cerevisiae cln2 rad14 strain, hits give high values
# Procedure, shortened: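 Relative to vehicle controls, growth inhibition of compound-treated cln2 rad14 yeast was recorded.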
# [11] = NCI Yeast Anticancer Drug Screen. Data for the bub3 strain (AID 167); conditions: S. cerevisiae bub3 mutant strain, hits give high values
# Procedure, shortened: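 Inhibition values come from growth of compound-treated mutant yeast normalised to vehicle-treated controls.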
# [12] = NCI Yeast Anticancer Drug Screen. Data for the wt2 strain (AID 169);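 also: 0% = growth of vehicle-treated yeast cultures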; conditions: S. cerevisiae wt2 strain growth inhibition, hits give high values
# Procedure, shortened: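 Values express reduction in yeast growth under compound treatment, referenced to vehicle-treated cells.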
# [13] = NCI Yeast Anticancer Drug Screen. Data for the mlh1 strain (AID 171);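 also: 0% = growth of vehicle-treated control cultures of the same strain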; conditions: S. cerevisiae mlh1 strain growth inhibition, hits give high values
# Procedure, shortened: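 Steps: expose the defined-mutant yeast strain to compound; expose a parallel culture to vehicle; measure growth; express compound effect as inhibition relative to the vehicle culture.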
# [14] = NCI Yeast Anticancer Drug Screen. Data for the sgs1 strain (AID 173);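 also: 0% = growth of vehicle-only control cultures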; conditions: S. cerevisiae sgs1 mutant, hits give high values
# Procedure, shortened: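 Treat defined-mutant yeast with compound; measure growth; calculate inhibition relative to vehicle-treated cells.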
# [15] = NCI Yeast Anticancer Drug Screen. Data for the mlh1 rad18 strain (AID 175); conditions: S. cerevisiae mlh1 rad18 strain growth inhibition, hits give high values
# Procedure, shortened: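 Test agents were incubated with a yeast strain of defined genotype (DNA damage repair defect). Inhibition of growth was derived by comparison with vehicle-exposed cultures.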
# [16] = NCI Yeast Anticancer Drug Screen. Data for the rad18 strain (AID 177); conditions: S. cerevisiae rad18 mutant growth inhibition, hits give high values
# Procedure, shortened: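 A genetically defined yeast mutant impaired in DNA damage repair was treated with test compounds, then its growth was measured against cultures receiving vehicle alone.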
# [17] = at 5.0 µM (retest, dose inferred, filed as 0.5)
# [18] = at 50.0 µM (retest, dose inferred, filed as 5.0)
smiles,measurement,setting,value
N#[N+]c1c([O-])c2ccccc2c2ccccc12,growth inhibition,[1]; at 1.2 µM,13%
same,growth inhibition,[1]; at 3.7 µM,23%
same,growth inhibition,[1]; at 11.0 µM,82% (active)
same,growth inhibition,[1]; at 33.0 µM,97% (active)
same,growth inhibition,[1]; at 100.0 µM,97% (active)
same,growth inhibition,[2]; at 1.2 µM,3%
same,growth inhibition,[2]; at 3.7 µM,4%
same,growth inhibition,[2]; at 11.0 µM,15%
same,growth inhibition,[2]; at 33.0 µM,30%
same,growth inhibition,[2]; at 100.0 µM,97% (active)
same,growth inhibition,[3]; at 1.2 µM,13%
same,growth inhibition,[3]; at 3.7 µM,32%
same,growth inhibition,[3]; at 11.0 µM,84% (active)
same,growth inhibition,[3]; at 33.0 µM,96% (active)
same,growth inhibition,[3]; at 100.0 µM,96% (active)
same,growth inhibition,[4]; at 1.2 µM,4%
same,growth inhibition,[4]; at 3.7 µM,15%
same,growth inhibition,[4]; at 11.0 µM,23%
same,growth inhibition,[4]; at 33.0 µM,39%
same,growth inhibition,[4]; at 100.0 µM,97% (active)
same,growth inhibition,[5]; at 1.2 µM,22%
same,growth inhibition,[5]; at 3.7 µM,46%
same,growth inhibition,[5]; [17],-23%
same,growth inhibition,[5]; at 11.0 µM,85% (active)
same,growth inhibition,[5]; at 33.0 µM,96% (active)
same,growth inhibition,[5]; [18],35%
same,growth inhibition,[5]; at 50.0 µM,92.7% (active)
same,growth inhibition,[5]; at 100.0 µM,96% (active)
same,growth inhibition,[6]; at 1.2 µM,0%
same,growth inhibition,[6]; at 3.7 µM,0%
same,growth inhibition,[6]; [17],-1%
same,growth inhibition,[6]; at 11.0 µM,7%
same,growth inhibition,[6]; at 33.0 µM,60%
same,growth inhibition,[6]; [18],36%
same,growth inhibition,[6]; at 50.0 µM,48.6%
same,growth inhibition,[6]; at 100.0 µM,97% (active)
same,growth inhibition,[7]; at 1.2 µM,3%
same,growth inhibition,[7]; at 3.7 µM,17%
same,growth inhibition,[7]; at 11.0 µM,25%
same,growth inhibition,[7]; at 33.0 µM,80% (active)
same,growth inhibition,[7]; at 100.0 µM,97% (active)
same,growth inhibition,[8]; [17],-5%
same,growth inhibition,[8]; [18],16%
same,growth inhibition,[8]; at 50.0 µM,76.2% (active)
same,growth inhibition,[9]; at 1.2 µM,4%
same,growth inhibition,[9]; at 3.7 µM,8%
same,growth inhibition,[9]; at 11.0 µM,18%
same,growth inhibition,[9]; at 33.0 µM,42%
same,growth inhibition,[9]; at 100.0 µM,95% (active)
same,growth inhibition,[10]; [17],-41%
same,growth inhibition,[10]; [18],2%
same,growth inhibition,[10]; at 50.0 µM,47.5%
same,growth inhibition,[11]; at 1.2 µM,12%
same,growth inhibition,[11]; at 3.7 µM,10%
same,growth inhibition,[11]; [17],-14%
same,growth inhibition,[11]; at 11.0 µM,24%
same,growth inhibition,[11]; at 33.0 µM,54%
same,growth inhibition,[11]; [18],22%
same,growth inhibition,[11]; at 50.0 µM,44%
same,growth inhibition,[11]; at 100.0 µM,95% (active)
same,growth inhibition,[12]; at 1.2 µM,2%
same,growth inhibition,[12]; at 3.7 µM,5%
same,growth inhibition,[12]; at 11.0 µM,12%
same,growth inhibition,[12]; at 33.0 µM,60%
same,growth inhibition,[12]; at 100.0 µM,98% (active)
same,growth inhibition,[13]; at 1.2 µM,-1%
same,growth inhibition,[13]; at 3.7 µM,-1%
same,growth inhibition,[13]; at 11.0 µM,20%
same,growth inhibition,[13]; at 33.0 µM,65%
same,growth inhibition,[13]; at 100.0 µM,97% (active)
same,growth inhibition,[14]; at 1.2 µM,0%
same,growth inhibition,[14]; at 3.7 µM,4%
same,growth inhibition,[14]; at 11.0 µM,20%
same,growth inhibition,[14]; at 33.0 µM,82% (active)
same,growth inhibition,[14]; at 100.0 µM,97% (active)
same,growth inhibition,[15]; [17],-29%
same,growth inhibition,[15]; [18],50%
same,growth inhibition,[15]; at 50.0 µM,86% (active)
same,growth inhibition,[16]; at 1.2 µM,30%
same,growth inhibition,[16]; at 3.7 µM,50%
same,growth inhibition,[16]; at 11.0 µM,93% (active)
same,growth inhibition,[16]; at 33.0 µM,98% (active)
same,growth inhibition,[16]; at 100.0 µM,96% (active)
O=C(/C(=C/c1ccc(O)cc1)c1ccccc1)c1ccccc1,growth inhibition,[1]; at 1.2 µM,-52%
same,growth inhibition,[1]; at 3.7 µM,-55%
same,growth inhibition,[1]; at 11.0 µM,-14%
same,growth inhibition,[1]; at 33.0 µM,99% (active)
same,growth inhibition,[1]; at 100.0 µM,93% (active)
same,growth inhibition,[2]; at 1.2 µM,-22%
same,growth inhibition,[2]; at 3.7 µM,-13%
same,growth inhibition,[2]; at 11.0 µM,35%
same,growth inhibition,[2]; at 33.0 µM,98% (active)
same,growth inhibition,[2]; at 100.0 µM,92% (active)
same,growth inhibition,[3]; at 1.2 µM,-5%
same,growth inhibition,[3]; at 3.7 µM,-2%
same,growth inhibition,[3]; at 11.0 µM,1%
same,growth inhibition,[3]; at 33.0 µM,15%
same,growth inhibition,[3]; at 100.0 µM,9%
same,growth inhibition,[4]; at 1.2 µM,-4%
same,growth inhibition,[4]; at 3.7 µM,-2%
same,growth inhibition,[4]; at 11.0 µM,51%
same,growth inhibition,[4]; at 33.0 µM,99% (active)
same,growth inhibition,[4]; at 100.0 µM,89% (active)
same,growth inhibition,[5]; at 1.2 µM,-8%
same,growth inhibition,[5]; at 3.7 µM,-2%
same,growth inhibition,[5]; [17],27%
same,growth inhibition,[5]; at 11.0 µM,53%
same,growth inhibition,[5]; at 33.0 µM,98% (active)
same,growth inhibition,[5]; [18],98% (active)
same,growth inhibition,[5]; at 50.0 µM,87.5% (active)
same,growth inhibition,[5]; at 100.0 µM,93% (active)
same,growth inhibition,[6]; at 1.2 µM,-27%
same,growth inhibition,[6]; at 3.7 µM,-20%
same,growth inhibition,[6]; [17],-8%
same,growth inhibition,[6]; at 11.0 µM,55%
same,growth inhibition,[6]; at 33.0 µM,98% (active)
same,growth inhibition,[6]; [18],97% (active)
same,growth inhibition,[6]; at 50.0 µM,34.5%
same,growth inhibition,[6]; at 100.0 µM,85% (active)
same,growth inhibition,[7]; at 1.2 µM,-2%
same,growth inhibition,[7]; at 3.7 µM,0%
same,growth inhibition,[7]; at 11.0 µM,13%
same,growth inhibition,[7]; at 33.0 µM,99% (active)
same,growth inhibition,[7]; at 100.0 µM,94% (active)
same,growth inhibition,[8]; [17],39%
same,growth inhibition,[8]; [18],97% (active)
same,growth inhibition,[8]; at 50.0 µM,93% (active)
same,growth inhibition,[9]; at 1.2 µM,8%
same,growth inhibition,[9]; at 3.7 µM,10%
same,growth inhibition,[9]; at 11.0 µM,61%
same,growth inhibition,[9]; at 33.0 µM,99% (active)
same,growth inhibition,[9]; at 100.0 µM,93% (active)
same,growth inhibition,[10]; [17],20%
same,growth inhibition,[10]; [18],97% (active)
same,growth inhibition,[10]; at 50.0 µM,92.5% (active)
same,growth inhibition,[11]; at 1.2 µM,22%
same,growth inhibition,[11]; at 3.7 µM,12%
same,growth inhibition,[11]; [17],2%
same,growth inhibition,[11]; at 11.0 µM,82% (active)
same,growth inhibition,[11]; at 33.0 µM,99% (active)
same,growth inhibition,[11]; [18],98% (active)
same,growth inhibition,[11]; at 50.0 µM,91.3% (active)
same,growth inhibition,[11]; at 100.0 µM,90% (active)
same,growth inhibition,[12]; at 1.2 µM,-38%
same,growth inhibition,[12]; at 3.7 µM,-31%
same,growth inhibition,[12]; at 11.0 µM,33%
same,growth inhibition,[12]; at 33.0 µM,98% (active)
same,growth inhibition,[12]; at 100.0 µM,93% (active)
same,growth inhibition,[13]; at 1.2 µM,6%
same,growth inhibition,[13]; at 3.7 µM,24%
same,growth inhibition,[13]; at 11.0 µM,68%
same,growth inhibition,[13]; at 33.0 µM,98% (active)
same,growth inhibition,[13]; at 100.0 µM,88% (active)
same,growth inhibition,[14]; at 1.2 µM,-18%
same,growth inhibition,[14]; at 3.7 µM,-13%
same,growth inhibition,[14]; at 11.0 µM,16%
same,growth inhibition,[14]; at 33.0 µM,98% (active)
same,growth inhibition,[14]; at 100.0 µM,93% (active)
same,growth inhibition,[15]; [17],0%
same,growth inhibition,[15]; [18],98% (active)
same,growth inhibition,[15]; at 50.0 µM,84% (active)
same,growth inhibition,[16]; at 1.2 µM,-29%
same,growth inhibition,[16]; at 3.7 µM,-33%
same,growth inhibition,[16]; at 11.0 µM,17%
same,growth inhibition,[16]; at 33.0 µM,98% (active)
same,growth inhibition,[16]; at 100.0 µM,86% (active)
